Results on 61 sequences are retold here after the supplement of paper PMC11417369.

In all, about 25,000 sequences were measured (“ln(normalized median fluorescence intensity)”: median about 7.1, highest 2% from about 10 on). Shown is part of a subset that was picked to be rich in the highest values.

The subject of this assay is PfSIP2 AP2 domain 1 (GST-tagged). The experiment in a line: gcPBM binding intensity (ln(normalized median fluorescence intensity)); higher = stronger DNA binding. An outline of the steps:
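GST-tagged P. falciparum DNA-binding domains, expressed in E. coli (about 25 μg on average), were applied for 1 h to an Agilent 4 × 180k array of primer-extended double-stranded 36-bp intergenic genomic probes plus negative controls. The binding buffer was 1× PBS with 1% milk, 0.2 mg/ml BSA, 0.5% salmon testes DNA and 0.03% Triton X-100. Bound protein was detected with Alexa488 anti-GST antibody and scanned at 488 nm. Binding intensity is the highest Masliner-normalised natural-log median intensity across replicate spots of either probe orientation.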
As for “TTATAATATATATAAAAGAAAAAAAATTATAATATA [CACACA_negctrl_site90]”, the “gcPBM binding intensity (ln)” value stood at 6.69.

For “TTCTATATTATATATGCATGTGTTATTCTTATTTTC [TGCATGCA_site92]”, the “gcPBM binding intensity (ln)” value is 7.15.

As for “ATTTTTTATATTTAGTGTACATGTTTTAATTTATAA [XGTACX_site7512]”, the “gcPBM binding intensity (ln)” value was 7.29.

With “ATATCGTTATTTTTATGTACTAAAATATTTAATTAT [XGTACX_site3516]”, the “gcPBM binding intensity (ln)” value was found to be 7.09.

As to “TATTCAGGTCCAATGGTGCAATATATTTTTGTAATA [GTGCAC_site9607]”, the “gcPBM binding intensity (ln)” value came out at 10.5.

For “ATATAATATTAGTGCACACACAAAAATGTACTAAAC [CACACA_site632]”, the “gcPBM binding intensity (ln)” value worked out at 10.9.

Turning to “TAAAATAAATTGTGCACACATATTTATAAATATGAA [CACACA_site2331]”, the “gcPBM binding intensity (ln)” value was 9.66.

Take “CATATAAAAATATATGCACACAAATAAAAAATTATA [CACACA_site9210]”: the “gcPBM binding intensity (ln)” value stood at 7.29.

“ATAAAATAAAATAAATGTACACGAAAAAAAATATTT [XGTACX_site3747]”: the “gcPBM binding intensity (ln)” value was 7.25.

In the case of ACTGCGTTTTTACACGCGCACTGCAATGAACAATAT, the “gcPBM binding intensity (ln)” value was found to be 8.05.

“AACACATACATATATGCACACATTTTATTCCATTAT [CACACA_site2834]”: the “gcPBM binding intensity (ln)” value turned out to be 8.05.

Turning to TTTATTTATGTGTGGGTGCATATACGTATGATGTAT, the “gcPBM binding intensity (ln)” value came to 10.6.

Consider “TTTGTAGTTTGCACATGTACACATTTCAAAATAAAG [XGTACX_site7568]”, for which the “gcPBM binding intensity (ln)” value turned out to be 7.49.

As to “TTGTTTATCAACAGCACACACAACAACAACAACAAC [CACACA_site458]”, the “gcPBM binding intensity (ln)” value stood at 7.25.

As for “TATATATTTTCTTTTGCACACTGTTTTCCTTTTTTT [CACACA_site2739]”, the “gcPBM binding intensity (ln)” value is 7.02.

Consider “CATTTTTTGCTTTCAACACACATACAATATATATAA [CACACA_site6127]”, for which the “gcPBM binding intensity (ln)” value came out at 7.26.

In the case of “ACAAATACAAAAAAAGGTACACACATAATATATTTA [XGTACX_site5515]”, the “gcPBM binding intensity (ln)” value was 7.04.

“TATAAGAGGATATATACACACAAAAATATGTACAGT [CACACA_site6885]”: the “gcPBM binding intensity (ln)” value is 7.07.

With “TTAAAAAAGTAATTAACACACAATAATGTAATGCAT [CACACA_site4176]”, the “gcPBM binding intensity (ln)” value stood at 6.72.

In the case of “ACCCATTGCTCACGTGCACACATAGAAAAATAATTC [CACACA_site4389]”, the “gcPBM binding intensity (ln)” value was 10.1.

As for TACATCATCTATAAGGTGCATTTTAGTTCTATTAAA, the “gcPBM binding intensity (ln)” value was 10.8.

As to AAATTATGCATCGAGGTGCGTCTTAAAATATAGTGG, the “gcPBM binding intensity (ln)” value amounted to 10.3.

On to “AAAAAAAAAAAAGAAAAATATATATATAAATAAATA [GTGCAC_negctrl_site569]”, for which the “gcPBM binding intensity (ln)” value is 6.98.

For “ACGTTAGGCTTATTTGCACACTTGTATTAAAATTTT [CACACA_site4854]”, the “gcPBM binding intensity (ln)” value is 7.27.

Consider TATACCAATGAATGAGTGCAAAGAAGATAAGGAAAA, for which the “gcPBM binding intensity (ln)” value is 8.58.

Take “CTATTTAAAATTTGAACACACATTATTTATTTTAAA [CACACA_site3114]”: the “gcPBM binding intensity (ln)” value is 6.9.

As to “AAGGAAAACAATAGGTGTACCAAACGTCCTAGGAAC [XGTACX_site5732]”, the “gcPBM binding intensity (ln)” value was 6.7.

With “TATTTGATAAATTATACACACACAATATATATAAAA [CACACA_site8625]”, the “gcPBM binding intensity (ln)” value worked out at 6.94.

In the case of “TATAAATATATGTATGCACACATTTTTTTTGGAAAA [CACACA_site1070]”, the “gcPBM binding intensity (ln)” value was 8.1.

For the sequence “TACTATAAGATATATACACACAAGAAATACAAAACG [CACACA_site6764]”, the “gcPBM binding intensity (ln)” value turned out to be 7.53.

As to “TATTTATTTATGTGTTGTACAAATAAATAGAGGTAT [XGTACX_site6408]”, the “gcPBM binding intensity (ln)” value turned out to be 7.35.

Consider “TATAAAACGGATGAACAACAAATCATATGGCACAAA [TGCATGCA_negctrl_site608]”, for which the “gcPBM binding intensity (ln)” value turned out to be 7.23.

Turning to “GTAGGCATTAAAAAATGTACAAAATATTATGAATTG [XGTACX_site1615]”, the “gcPBM binding intensity (ln)” value was 6.85.

Turning to “CCAGTGTGCACCTTGCGTACATATTAAATTAATTAA [XGTACX_site3729]”, the “gcPBM binding intensity (ln)” value came to 12.2.

With “TTTTAACAAAAAAAAAGAAAAGAAAAGAAAATAATA [XGTACX_negctrl_site530]”, the “gcPBM binding intensity (ln)” value turned out to be 6.54.

Regarding “CAAAACAAAGTTGCCGCACACAGATACGCACCCAAG [CACACA_site3455]”, the “gcPBM binding intensity (ln)” value stood at 11.9.

Turning to “TGTCAATCATATAAATGTACATTTTAAATGAGGTGT [XGTACX_site7391]”, the “gcPBM binding intensity (ln)” value turned out to be 7.36.

Take “AGAAATAAGAAATATACACACATATATATATATATA [CACACA_site2808]”: the “gcPBM binding intensity (ln)” value is 9.79.

As for “TAAAATAATTTATGCATACACACATATATATATATA [CACACA_site4021]”, the “gcPBM binding intensity (ln)” value turned out to be 9.23.

Regarding “GGTATTTTCACATATAGTACACAAAAATAAAATAAA [XGTACX_site2139]”, the “gcPBM binding intensity (ln)” value is 7.79.

Consider “ATATAAATGATATGTACACACATTTATATATATAAA [CACACA_site3475]”, for which the “gcPBM binding intensity (ln)” value stood at 7.04.

Turning to TCACATTTTGGACACGTGCACATATATTTGATACAT, the “gcPBM binding intensity (ln)” value was found to be 8.43.

As to TTCTATTTTTTAAAAGTGCATATTATAAATATATAT, the “gcPBM binding intensity (ln)” value was 9.04.

Take TATCATGTTTTTATGGTGCATGAAATCACACATTGA: the “gcPBM binding intensity (ln)” value was found to be 9.32.

Regarding “TTTTTATTTTATAATATATTCCTTTTCCTTTCTTTC [CACACA_negctrl_site245]”, the “gcPBM binding intensity (ln)” value stood at 6.64.

Regarding ACAATAAAGAACAGTATGCACTTTTATGCATGCGTA, the “gcPBM binding intensity (ln)” value was found to be 8.94.

As for ATATATATATATATAGTGCACATTTATATAATTATT, the “gcPBM binding intensity (ln)” value amounted to 10.6.

In the case of “AAAACCTAAAAGTCTTAAATTTTAAATATACCTACA [GTGCAC_negctrl_site492]”, the “gcPBM binding intensity (ln)” value worked out at 6.6.

For the sequence “TTTTAGCACTTATTATAAGATATCAAAAAGATGGGT [XGTACX_negctrl_site325]”, the “gcPBM binding intensity (ln)” value is 7.32.

On to “TTCAATAGTAAGTATACACACATATAAATAAATAAA [CACACA_site7295]”, for which the “gcPBM binding intensity (ln)” value was determined as 6.91.

Regarding “TTTTTTAAAAGAAAATAAAAAATAAGCATAATATGA [CACACA_negctrl_site1574]”, the “gcPBM binding intensity (ln)” value was 7.06.

Consider TGTTAAAATTATTTGGTGCACTTGTTTTACCTTATT, for which the “gcPBM binding intensity (ln)” value turned out to be 11.3.

With “AGGTGTATCATAAAATGTACATACATACATACATAA [XGTACX_site4479]”, the “gcPBM binding intensity (ln)” value was 7.02.

ATATATATATAATAAGTGCAAAAAAAAGAAAAAAAT: the “gcPBM binding intensity (ln)” value amounted to 8.48.

On to TATATTATATATATACTGCACTGTTTTACAAAATTA, for which the “gcPBM binding intensity (ln)” value stood at 8.44.

Consider “TTAAAAATAAATTCATGTACATAATATATATATATA [XGTACX_site7908]”, for which the “gcPBM binding intensity (ln)” value came out at 9.25.

Consider “AATATATACCAACATAAATATATATATATATATATA [TGCATGCA_negctrl_site334]”, for which the “gcPBM binding intensity (ln)” value amounted to 9.89.

With “CCCCTTAATTAAAGGAGTACTATTTGTGAATAATAT [XGTACX_site4715]”, the “gcPBM binding intensity (ln)” value was determined as 7.47.

Consider “TTTTTCCTATTTTTAGTGCACATATAAATAAATAAA [GTGCAC_site9821]”, for which the “gcPBM binding intensity (ln)” value was 10.7.

Turning to “TCAGATCCATAGAAGGTGCAAATAACAAAAATACAA [GTGCAC_site9610]”, the “gcPBM binding intensity (ln)” value is 10.9.

For “ATAATTATTTAATATATATATATTATTTCGAATGTT [GTGCAC_negctrl_site688]”, the “gcPBM binding intensity (ln)” value came out at 7.03.
